The structures appear in SMILES notation. The whole screen tested about 290,000 compounds, of which about 3,100 (1.1%) were called active. This is one part of a sample in which actives are shown more often than they occur. Rule as the data show it: active = inhibition above about 16% (passing the limit was not always enough); inactive = the rest.

In the test the target is Neuropeptides B/W receptor type 1 (Homo sapiens) (UniProt P48145). Description: GPR7 receptor antagonists, primary screen, cell-based, fluorescence, single concentration (AID 1861).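 Also: cells stimulated with the agonist NPW; 0% = agonist with vehicle and 100% = vehicle without agonist.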 The following applies: GPR7-expressing cells, fluorescence antagonist assay; at 4.4 µM; active compounds read high.
Sequence of Neuropeptides B/W receptor type 1 (Homo sapiens) (P48145 whole entry, looked up): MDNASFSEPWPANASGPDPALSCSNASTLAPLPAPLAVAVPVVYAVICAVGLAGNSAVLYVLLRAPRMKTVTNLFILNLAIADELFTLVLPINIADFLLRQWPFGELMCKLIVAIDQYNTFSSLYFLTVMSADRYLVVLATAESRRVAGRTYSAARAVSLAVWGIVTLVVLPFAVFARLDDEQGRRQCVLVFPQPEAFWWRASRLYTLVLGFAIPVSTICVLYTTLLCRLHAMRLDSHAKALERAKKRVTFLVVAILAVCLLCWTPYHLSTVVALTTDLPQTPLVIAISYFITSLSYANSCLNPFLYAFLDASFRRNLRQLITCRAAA
In the case of `COc1ccc(S(=O)(=O)n2cnc3ccccc32)c(C)c1`, the inhibition (usually the relative decrease from the control value, in per cent) was -5.76% (inactive).
Then `CS(=O)(=O)Nc1cccc(C2=NN(C(=O)c3cccc(F)c3)C(c3cccs3)C2)c1` (stereo not given), with 19.9% (inactive); and `Cc1ccccc1CN1C[C@@H]2C[C@@H](c3ccc4nsnc4c3)N3CCC[C@@]23C1=O`, with -4.53% (inactive); and `OC(COc1ccc2ccccc2c1)CN1CCOCC1` (stereo not given), with -2.78% (inactive).
Then `CC(C)OC(=O)CN1C(=O)c2ccccc2C1=O`, with 20.4% (active); and `COc1ccc(-c2cn(-c3ccc(OC)cc3)c(=S)[nH]2)cc1`, with 10.2% (inactive); and `O=C(Nc1cccc(Br)c1)c1ccc2snnc2c1`, with 6.67% (inactive).
For the molecule `Cc1cccc(NC(=S)NCCc2ccc(Cl)cc2)c1C`, the inhibition was -3.82% (inactive).
Then `Cc1cccc(NC(=O)c2cccc(C(=O)Nc3cccc(C)c3C)n2)c1C`, with 36.1% (active); and `CC(C)NC(=O)C(c1ccc(F)cc1)N(C(=O)CCC(=O)Nc1ccccn1)c1ccccc1F` (stereo not given), with -14.6% (inactive).
As for `Clc1cccc(Cl)c1OCCOCCNCc1ccccc1`, the figure is -2.47% (inactive).
As to `O=C(Nc1cccc(Cl)c1Cl)c1ccccc1NC(=O)C1CC=CCC1C(=O)O` (stereo not given), the inhibition was 1.26% (inactive).
`Oc1cccc(/C=N/Nc2ccc(Cl)nn2)c1O`: the inhibition was 43.7% (active).
As to `O=C(COc1ccc(Cl)cc1)NC(=S)Nc1ccccc1N1CCOCC1`, the inhibition was -6.56% (inactive).
Then `COc1ccccc1N(C(=O)Cn1nnc2ccccc21)C(C(=O)NCc1ccco1)c1ccc(C)o1` (stereo not given), with 27% (active).
With `COc1ccccc1C(=O)N1C(CC(=O)Nc2ccccc2C)C(=O)NC2CCCCC21` (stereo not given), the inhibition was -5.63% (inactive).
On to `Cc1ccc(NC(=S)N(Cc2ccco2)C(C)c2cccs2)cc1` (stereo not given), for which the inhibition is -21.7% (inactive).
Then `O=C(CC1SC(=Nc2ccccc2)N(Cc2ccccn2)C1=O)Nc1cccc(Cl)c1` (stereo not given), with -4.47% (inactive).
As for `COC(=O)c1ccc(C(=O)NC2CC(C)(C)Cc3c2cnn3-c2ccc(F)cc2)nc1` (stereo not given), the figure is 18.2% (inactive); as for `CC(C)(C)NCc1cc(Br)ccc1OC1CCCC1`, 22.3% (active).
Then `O=C(CSc1ccc(-c2ccc(Br)cc2)nn1)NCC1CCCO1` (stereo not given), with -0.63% (inactive); and `Cc1cccc(N(C(=O)c2sc(C)nc2C)C(C(=O)NCC2CCCO2)c2ccccc2)c1` (stereo not given), with -10.3% (inactive); and `O=C(NC1CCCC1)C(c1ccco1)N(C(=O)c1csnn1)c1ccccc1` (stereo not given), with -7.05% (inactive).
On to `O=C(CSc1nnnn1-c1ccccc1)NCc1ccco1`, for which the inhibition is -5.34% (inactive).
Then `O=c1oc2ccccc2c(CNc2ccccc2)c1[N+](=O)[O-]`, with 6.62% (inactive).
Then `O=[N+]([O-])/C=C/c1ccc2c(ccn2Cc2ccccc2)c1`, with 50.9% (active); and `CN1CCN(c2ccc(S(=O)(=O)N3CCCCC3)cc2NC(=O)Cc2ccccc2F)CC1`, with 1.52% (inactive); and `COc1ccc(CCNC(=O)C(=O)NCC2OCCN2S(=O)(=O)c2cccs2)cc1OC` (stereo not given), with -18.7% (inactive).
With `CCOc1ccc(OCc2ccc(C(=O)Nc3cccc(C)n3)o2)cc1`, the inhibition was -9.15% (inactive).
Turning to `CC(=O)Nc1ccc(Oc2ccc3c(c2)C(=O)NC3=O)cc1`, the inhibition was 7.14% (inactive).
For the molecule `CCOc1ccc(NC(=S)N2CCC(NC(=O)c3ccccc3)CC2)cc1`, the inhibition was -6.68% (inactive).
As for `O=C(COC(=O)c1ccc(F)cc1)Nc1nc2ccc([N+](=O)[O-])cc2s1`, the figure is -8.84% (inactive); as for `O=C(CCc1ccccc1)Nc1ccc(NC(=O)C2CCCCC2)nc1`, 14% (inactive).
As for `O=C(CN1CCc2cc3c(cc2C1)OCCCO3)Nc1ccccc1`, the figure is -5.17% (inactive).
For `CCOCCCN1C(=O)C2C(C(=O)Nc3ccc(OCC)cc3)C3C=CC2(O3)C1C(=O)NC1CCCCC1` (stereo not given), the inhibition is -12.8% (inactive).
In the case of `CCc1ccc(N(C(=O)c2csnn2)C(C(=O)NC2CCCCC2)c2cccnc2)cc1` (stereo not given), the inhibition is 16.5% (inactive).
As for `Fc1ccccc1Cn1cnc(NC(=S)NCCc2ccccc2)n1`, the figure is 10.1% (inactive); as for `COc1ccc(CC(NC(C)=O)C(=O)NC2CCN(C(=O)c3ccc(OC)c(OC)c3)CC2)cc1OC` (stereo not given), 1.05% (inactive).
On to `CCc1nc2ccc(C(=O)N3CCN(c4cccc(Cl)c4)CC3)cc2nc1CC`, for which the inhibition was -5.19% (inactive).
Then `COc1cc(OC)c(-n2cc(-c3ccc(Cl)cc3)[nH]c2=O)cc1Cl`, with 64.5% (active); and `CCN(CC)S(=O)(=O)c1ccc(C(=O)N2CCN(C3=NS(=O)(=O)c4ccccc43)CC2)cc1`, with -4.91% (inactive).
As for `NC(=O)C1CCN(C(=O)/C(=C/c2ccco2)NC(=O)c2ccccc2)CC1`, the figure is -7.3% (inactive).
Then `Cc1ccc(F)c(NC(=O)CCOc2ccccc2C)c1`, with -9.71% (inactive); and `CSc1ccccc1NC(=O)CN(C)CC(=O)Nc1cccc(Br)c1`, with 3.51% (inactive); and `Cc1cccc(OCC(=O)NC(=S)Nc2ccccc2N2CCOCC2)c1`, with -14.9% (inactive).
Consider `CCCCCCCCCCOC(=O)Cn1c(COc2ccc(C)cc2)[n+](C)c2ccccc21`, for which the inhibition is 19.5% (inactive).
`Nc1nnc(SCC(=O)Nc2ccc3nc(SCC(=O)Nc4ccccc4)sc3c2)s1`: the inhibition was 30.6% (active).
As for `CN(c1ccc(C(=O)NCCC2=CCCCC2)cc1)S(C)(=O)=O`, the figure is 10.7% (inactive); as for `O=C(NCCc1ccccn1)c1cccnc1Oc1ccc(Cl)cc1`, -10.8% (inactive).
Then `COc1ccccc1C(=O)COC(=O)CNS(=O)(=O)c1ccc(NC(C)=O)cc1`, with 11.2% (inactive).
As for `CC(Cc1cccs1)N(Cc1ccc(Cl)cc1)C(=O)c1ccncc1` (stereo not given), the figure is 14.5% (inactive); as for `Cc1cc(OC(C)C(=O)NC2CC(C)(C)NC(C)(C)C2)c2c(C)cc(=O)oc2c1` (stereo not given), 27.1% (active); as for `O=C(CC(=O)Nc1ccc(Cl)c(Cl)c1)N/N=C/c1ccc(O)cc1`, 24.6% (active).
Turning to `O=C(c1ccc(S(=O)(=O)N2CCCC2)cc1)N1CCN(c2ccccc2F)CC1`, the inhibition was -4.62% (inactive).
Then `COc1ccc(F)cc1S(=O)(=O)N1CCCCC1`, with -5.33% (inactive).

Source of the values: PubChem BioAssay AID1861 (The Scripps Research Institute Molecular Screening Center, 2009).
